# According to PubChem BioAssay (NCI):
# Compounds without any hit were thinned out: in the full panel of roughly 83,000, 20% have a hit.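 Results are percent growth after 48 hours of single-concentration exposure. 100 means growth as in untreated cells, lower positive values show inhibition; negative values down to -100 show cell death.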 Values without a mark were called inactive. Activity calls are given as the source filed them. The calls were made as follows: active = growth percent below 10; inactive = the rest.
# Columns and labels:
# Test in all cases: NCI-60 one-dose screen, 48 h (100 = growth as untreated, 0 = no growth, -100 = all killed)
# Conditions in all cases: 10 µM unless noted
# T-47D breast = tested on: T-47D breast
# BT-549 breast = tested on: BT-549 breast
# MDA-MB-435 melanoma = tested on: MDA-MB-435 melanoma
# SW-620 colon = tested on: SW-620 colon
# MCF7 breast = tested on: MCF7 breast
# HCT-116 colon = tested on: HCT-116 colon
# HCC-2998 colon = tested on: HCC-2998 colon
# KM12 colon = tested on: KM12 colon
Compound,growth (T-47D breast),growth (BT-549 breast),growth (MDA-MB-435 melanoma),growth (SW-620 colon),growth (MCF7 breast),growth (HCT-116 colon),growth (HCC-2998 colon),growth (KM12 colon)
C/C(=N\Nc1ccccc1)c1ccc(NC2=CC(=O)c3ccccc3C2=O)cc1,38.8%,76.3%,-80.3% (active),48.4%,30.4%,51%,77.9%,43.7%
C=C1C(=O)O[C@H]2[C@H]1CC/C(CNC(=O)Cc1c[nH]c3ccccc13)=C\CC[C@@]1(C)O[C@@H]21,-9.45% (active),13.6%,7.96% (active),-20.4% (active),17.8%,-11.9% (active),60.4%,47.5%
N[C@@H]1CCC[C@H]1NCCCCN1C(=O)c2cccc3cc([N+](=O)[O-])cc(c23)C1=O,38.1%,69.7%,43.4%,23.8%,17.2%,11.3%,48%,33.1%
COc1ccc2[nH]cc(-c3nonc3-c3c[nH]c4ccc(Br)cc34)c2c1,3.83% (active),74.9%,65.8%,59.5%,31.2%,36.7%,22.2%,15.5%
COC1/C=C/OC2(C)Oc3c(C)c(O)c4c(O)c(c(/C=N/N(c5ccccc5)c5ccccc5)c(O)c4c3C2=O)NC(=O)C(C)=C/C=C/C(C)C(O)C(C)C(O)C(C)C(OC(C)=O)C1C (stereo not given),-3.9% (active),88.9%,67.9%,4.75% (active),32.8%,38.7%,71.1%,55.6%
c1ccc(Nc2nc3c(s2)CCc2c[nH]cc2-3)nc1,11%,95.4%,110%,102%,65.1%,72.2%,103%,92.3%
CN(C)CCCNC(=O)c1cncnc1Nc1ccc2c(ccn2Cc2cccc(F)c2)c1,101%,92.2%,79.6%,88.3%,71.4%,66%,97.6%,98%
O=S(Nc1ccccc1)c1ccc(Cl)cc1 (stereo not given),90.7%,110%,90.4%,86.8%,101%,92.1%,95.4%,109%
CNC(=O)c1cc(Oc2ccc3c(c2)sc2nc(-c4cc(C(F)(F)F)cc(C(F)(F)F)c4)cn23)ccn1,30.6%,52.9%,60.8%,64.9%,51.1%,36.3%,74.3%,69.5%
CCCn1c(=S)sc2c(NNC(C)=O)nc(C)nc21,78.9%,110%,115%,101%,95.9%,95.3%,94.8%,97%
Cc1nc2sc(C(=O)Nc3ccccn3)c(N)c2cc1C(C)O (stereo not given),73.1%,85.1%,-31.6% (active),48.8%,29.6%,48.1%,74.8%,37.5%
COC(=O)[C@@]1(C)CC[C@]2(C)CC[C@]3(C)C4=CC=C5C(=CC(=O)C(O)=C5C)[C@]4(C)[C@@H](O)C[C@@]3(C)[C@@H]2C1,-13.7% (active),35.5%,15.9%,-10.4% (active),17.6%,0.149% (active),37.7%,77.6%
Cc1cc(Cl)nc(N2CCN(CCNc3ccnc4cc(Cl)ccc34)CC2)n1,19.5%,47%,50.2%,45.3%,26.8%,25.3%,-3.07% (active),55.7%
Oc1c(CN2CCC(N3CCOCC3)CC2)cc(Cc2cc(CN3CCC(N4CCOCC4)CC3)c(O)c3ncccc23)c2cccnc12,21.5%,33.5%,20.3%,28.2%,5.06% (active),11.5%,0.162% (active),17.1%
CCOc1ccc(NC(=O)Nc2ccc(OCC)cc2)cc1,95.7%,113%,109%,116%,94.5%,106%,103%,102%
CCOC(=O)NC(=S)n1oc(=O)c2ccccc21,99.2%,111%,101%,97.5%,100%,101%,101%,103%
NC(=O)c1ccccc1OCC(=O)Nc1ccc(Cl)c(Cl)c1,79.8%,93.2%,103%,102%,79.7%,100%,103%,100%
C=CN(C(=O)N1CCN(c2cc3c(cc2F)c(=O)c(C(=O)O)cn3C2CC2)CC1)c1nc(-c2ccccc2)cs1,78.9%,101%,96.4%,112%,94.8%,86%,103%,104%
Cc1ccc2nc(-c3ccc(C(=O)N/N=C/c4ccc([N+](=O)[O-])cc4)cc3)[nH]c2c1,91.1%,106%,102%,106%,88.3%,103%,105%,97.6%
CC(O)CNC(Cc1ccccc1)c1ccc2c(c1)OCO2 (stereo not given),47.2%,57.9%,99.6%,92.8%,91.5%,62.1%,104%,99.3%
C=C(C)[C@@H]1CC[C@]2(C)[C@H](C=CC3=C4C[C@@](C)(CO)CC[C@]4(C)CC[C@]32C)[C@@]1(C)CCCN,-43.7% (active),80%,-96.8% (active),-80.8% (active),-78.5% (active),-86.5% (active),-92% (active),-71.7% (active)
C=C1C(=O)O[C@H]2[C@H]1CC/C(COC(=O)NCc1ccc(Cn3c(=O)sn(-c4ccc(I)cc4)c3=O)cc1)=C\CC[C@@]1(C)O[C@@H]21,45.2%,74.5%,80.9%,3.86% (active),38.6%,28.3%,105%,98.4%
COc1ccc(Nc2ncc(I)c(NCCCNC(=O)C3CCC3)n2)cc1,43%,-73.8% (active),49.4%,12.9%,3.83% (active),-30.3% (active),25.4%,5.46% (active)
O=C1Nc2ccc(Cl)cc2/C1=C/c1ccc[nH]1,13%,48.7%,96.5%,112%,16.2%,87.1%,65.8%,13.5%
CCN(CC)CCCNc1cc(OC)c(OC)c2cccnc12,33.8%,81.2%,42.3%,58.4%,31.4%,9.79% (active),76.1%,84.1%
CCOC(=O)c1c(C)nc2c(c1N)C(=O)C(=O)N2Cc1ccc(OC)cc1,49.1%,80.5%,31%,41.9%,18.6%,25.1%,99.3%,25.7%
CCn1cc(C(=O)N/N=C/c2cccc(F)c2)c(=O)c2cc(F)c(N3CCNC(C)C3)c(F)c21 (stereo not given),72.3%,82.9%,-74.7% (active),-84.6% (active),-83.5% (active),71.2%,-80.6% (active),-26.8% (active)
Cc1cc2oc(/C=C/c3ccccc3)cc(=O)c2c(C)c1Cl,87%,101%,95.9%,100%,98%,105%,106%,109%
CC(C)c1ccc2c(c1)CC[C@H]1[C@](C)(C(=O)OCC#CCN3CCCC3)CCC[C@]21C,63.4%,93.4%,82.9%,84.6%,73.9%,48.5%,86.9%,81.4%
CSc1ccc2c3c(n(C[C@H](O)CO)c(=O)c2c1)-c1ccccc1C3=O,27.3%,46.9%,72%,27.6%,11.5%,-20.6% (active),88.8%,25.3%
